Consider 40 molecules from PubChem BioAssay AID1569 (National Center for Advancing Translational Sciences (NCATS), 2009).

Records with an inconclusive call do not appear. Active and inactive are the calls of the source. Calls follow the shape of the dose curve; as a rule, active = well fitted inhibition curve with a large enough effect; inconclusive = small, poorly fitted or top-dose-only effect, or effect the other way, or another doubt; inactive = no such curve, though single readings can be large or run the other way.
Potency is read from the fitted curve at half-maximal effect.

This experiment in a line: Confirmation Concentration-Response Assay for lipid storage modulators. Also: nearly all actives have a fitted effect of over 80% in size. The settings on record: Drosophila S3 cells, lipid droplet BODIPY/CellTracker ratio, 18-24 h; series mostly up to 46.1 µM. The source says:
NIH Molecular Libraries Probe Production Centers Network [MLPCN] NIH Chemical Genomics Center [NCGC] MLPCN Grant: 1 R03 MH085686-01 Assay Submitter (PI): Beller, Mathias; Max-Planck-Institut fur Biophysikalische Chemie NCGC Assay Overview: Storing lipids as a reservoir for energy or the anabolism of elementary metabolites is a common feature of probably all cells and is conserved from bacteria to humans. The universal cellular lipid storage organelle is the so-called lipid storage droplet (LD). Although ubiquitous, LDs share a simple structure composed of a hydrophobic core that harbors the storage lipids, which is shielded by a droplet-specific phospholipid monolayer to which proteins are attached. The current model of LD biogenesis involves an incorporation of the lipid core into the membrane leaflets of the endoplasmic reticulum (ER) followed by a subsequent budding-like maturation of a LD, which ultimately pinches off. Once released, LD volume can increase by localized lipogenesis or fusion of existing droplets. Storage lipids are re-mobilized enzymatically by lipase activity. Lipase regulation in the adipocyte is heavily studied and involves multiple components including catecholamine signaling, the LD-associated proteins Perilipin and comparative gene identification-58 (CGI-58) and at least two lipases named hormone sensitive lipase (HSL) and adipocyte triglyceride lipase (ATGL). LD regulation outside of the adipocyte is poorly understood and only few components are known. However, there is an urgent need to learn more about ectopic fat depots as mislocalized storage of lipids, for example in the liver or muscle, is an eminent health problem associated with insulin resistance or the metabolic syndrome. We developed a laser-scanning cytometer assay to enable 1,536-well screening and combined the results of the small molecules screen with an RNAi database based on lipid storage. Exo1 identified in the primary screen (AID 1519) and several analogs were measured in the lipid storage assay as 24-point concentration-response curves to confirm potency and SAR.
We dispensed 4 uL of cells at 1.25 x 10^6 cells/mL into LoBase Aurora COC 1,536-well plates (black walled, clear bottom) with a bottle-valve solenoid-based dispenser (Aurora) to obtain 5,000 cells/well. Triacsin C (Sigma-Aldrich T-4540), an inhibitor of long-chain fatty acyl CoA synthetase that blocks synthesis of triglycerides, was used as a positive control for lipid under-storage. A total of 23 nL of compound solution of different concentrations were transferred to the assay plates using a Kalypsys pin tool equipped with a 1,536-pin array containing 10-nL slotted pins (FP1S10, 0.457-mm diameter, 50.8 mm long; V&P Scientific). One microliter of oleic acid (400 uM) was added, and the plate was lidded with stainless steel rubber gasket lined lids containing pinholes. After 18-24 h incubation at 24 degree Celsius and 95% humidity, 4 uL of the dyes BODIPY 493/503 (Molecular Probes) and the Cell Tracker Red CMTPX dye (Molecular Probes) were added to the wells to stain lipid droplets and enumerate cell number, respectively. Fluorescence was detected by excitation of the fluorophores with a 488-nm laser on an Acumen Explorer (TTP Lab Tech). The total intensity in channel 1 (500-530 nm) reflected lipid droplet accumulation. Cells were detected using channel 3 (575- 640 nm) with 5-um width and 100-um depth filters. The ratio of the total intensity in PMT channel 1 over total intensity of channel 3 was also calculated. Percent activity was computed relative to an internal control (100% inhibited lipid droplet deposition due to the presence of 20 uM Triacsin C), which was added to 32 wells/plate.
For the molecule `O=C(CSc1nnc2c(n1)[nH]c1ccccc12)Nc1cccc(S(=O)(=O)N2CCOCC2)c1`, the Potency is 15800 nM (active).
Turning to `O=C(Nc1ccc(N2CCOCC2)cc1N1CCOCC1)c1ccc(Br)cc1`, the Potency result is “inactive”.
Take `O=C(NC1CCCc2c1cnn2-c1ccc(F)cc1F)c1cnccn1` (stereo not given): the Potency is 445 nM (active).
As for `Cc1ccc(NC(=O)CNC(=O)CC23CC4CC(CC(C4)C2)C3)c(O)c1`, the Potency was 2230 nM (active).
`CCCOc1ccc2oc(=O)c3c(c2c1)CCCN3C(=O)CN1CCN(C(=O)c2ccco2)CC1`: the Potency was 1990 nM (active).
Consider `COC(=O)c1ccc(C(=O)NC2CCCc3c2cnn3-c2ccccc2F)nc1` (stereo not given), for which the Potency is 177 nM (active).
In the case of `CCN1CCCC1CNC(=O)C(=O)NCCc1ccc(OC)c(OC)c1` (stereo not given) it was “inactive”; in that of `COc1ccc(NC(=O)NC2(C(=O)N3CCN(C)CC3)CCCCC2)cc1`, “inactive”.
In the case of `CCCCCCCCCCCCCCCCn1cc[n+](C)c1` it was 3150 nM (active).
Turning to `COc1cc(/C=N/NC(=O)c2ccc(CN3C(=O)c4cccc5cccc3c45)cc2)cc(OC)c1O`, the Potency is 4990 nM (active).
With `CCOC(=O)c1cc2c(ccn2-c2ccc(F)cc2)n1CC(=O)NC(C)(C)C`, the Potency was 1410 nM (active).
In the case of `CC1CCCN(C2=C(NS(=O)(=O)c3ccc(Br)cc3)C(=O)c3ccccc3C2=O)C1` (stereo not given), the Potency is 2500 nM (active).
Take `Cc1ccc(C)c(S(=O)(=O)N2CCN(CC(=O)Nc3sccc3C#N)CC2)c1`: the Potency was 9960 nM (active).
In the case of `CNC(=O)NC(=O)C(C)OC(=O)c1c2c(nc3ccccc13)/C(=C/c1cccs1)CC2` (stereo not given) it was 141 nM (active).
With `COC(=O)c1c(-c2c(Cl)cccc2Cl)noc1NC(=O)NN1CCOCC1`, the Potency was 2500 nM (active).
Then `COCc1ccc(C(=O)NC2CCCc3c2cnn3-c2cc(C)cc(C)c2)s1` (stereo not given), with 24.4 nM (active).
Then `O=C(NC1CCCc2c1cnn2-c1cc(F)cc(F)c1)c1cc[n+]([O-])cc1` (stereo not given), with “inactive”.
In the case of `COc1cccc(C(=O)O[C@@H]2[C@H](Cc3ccccc3)NS(=O)(=O)[C@H]3C[C@@H]4C=C[C@]23O4)c1` it was 11200 nM (active); in that of `COc1ccc(CCNC(=O)COc2ccc(S(=O)(=O)NCC(C)C)cc2Cl)cc1OC`, “inactive”; in that of `COc1ccc(/C=C(\NC(=O)c2cccs2)C(=O)Nc2ccc(C)cc2)cc1OC`, 141 nM (active).
Turning to `COc1ccc2c(c1)c1nnc(SCC(=O)N3C(C)CCCC3C)nc1n2C` (stereo not given), the Potency was 3530 nM (active).
In the case of `COc1ccc(CCNC(=O)CSc2nnc(CNc3ccc(Cl)cc3)o2)cc1OC`, the Potency result was “inactive”.
For `O=C(Nc1ccc(S(=O)(=O)N2CCCC2)cc1)c1ccc(CN2CCc3ccccc3C2)cc1`, the Potency was 14100 nM (active).
Then `CCC(=O)c1ccc(OCC(=O)Nc2ccc(N3CCOCC3)cc2N2CCOCC2)cc1`, with “inactive”; and `Cn1nc(C(C)(C)C)cc1C(=O)NCc1ccc2c(c1)OCO2`, with 2500 nM (active).
In the case of `Nc1c(C(=O)C2CC2)sc2nc(-c3ccccc3)cc(C(F)(F)F)c12` it was 1580 nM (active); in that of `COc1ccc(Cl)cc1NC(=O)CN(C)C(=O)CCCc1c[nH]c2ccccc12`, 22300 nM (active); in that of `COc1ccc(CCNC(=O)[C@H](C)N2C(=O)N3CCc4c([nH]c5ccccc45)[C@@]3(C)C2=O)cc1OC`, 560 nM (active).
On to `COCCCN1C(=O)c2ccc(C(=O)OCC(=O)NCc3ccccc3OC)cc2C1=O`, for which the Potency entry is “inactive”.
Then `CC(C)N1CCc2c(sc(NC(=O)c3ccc(S(=O)(=O)N4CCCCC4C)cc3)c2C(N)=O)C1` (stereo not given), with “inactive”; and `O=C(NCc1cccnc1)Nc1cc(Cl)cc(Cl)c1`, with “inactive”.
In the case of `CCOc1ccc(CCNC(=O)COC(=O)C2CCN(c3ccc(C(F)(F)F)cn3)CC2)cc1OCC`, the Potency result is “inactive”.
As to `O=C(NC1CCCc2c1cnn2-c1ccccc1F)c1ccccn1` (stereo not given), the Potency is 7.9 nM (active).
`CC(Oc1ccc2oc3ccccc3c2c1)C(=O)NC12CC3CC(CC(C3)C1)C2` (stereo not given): the Potency is 705 nM (active).
In the case of `Cc1ccc(NCc2ccc(O)c3ncccc23)cc1`, the Potency result was “inactive”.
Regarding `CN(CC1CCCO1)S(=O)(=O)c1ccc(C(=O)Nc2ccc(F)cc2)cc1` (stereo not given), the Potency result is “inactive”.
Then `CCOC(=O)c1cc2c(ccn2C)n1CC(=O)N1C(C)CCCC1C` (stereo not given), with 11200 nM (active).
In the case of `CCOc1ccc(CCNC(=O)COC(=O)COc2cc(C)cc(C)c2)cc1OCC` it was “inactive”; in that of `c1ccc(-c2cnn3c(-c4ccccc4)c(-c4ccccc4)nc3n2)cc1`, 3150 nM (active); in that of `CCOc1ccc(CCNC(=O)Cn2cccc2C(=O)c2ccccc2)cc1OCC`, 7910 nM (active).
